For 9 compounds, Percent Effect results are on record in ChEMBL document CHEMBL3988442, “University of Dundee, Small-Polar-MMV Screening Library” (2021).

Holding throughout (set-up): scale not given: direction of the effect not stated beside the values
In test [1] the target is Protein translocase subunit SecA (Escherichia coli (strain K12)) (UniProt P10408). Nature of the test: Assay to Identify E. coli SecA ATPase Inhibitors. The test is classed as functional. The following applies: 30 µM.
For test [2], the target named is T1, Ubiquitin-activating enzyme e1, putative (Leishmania donovani (strain BPK282A1)) (UniProt E9BSI1).
T1 sequence (whole entry): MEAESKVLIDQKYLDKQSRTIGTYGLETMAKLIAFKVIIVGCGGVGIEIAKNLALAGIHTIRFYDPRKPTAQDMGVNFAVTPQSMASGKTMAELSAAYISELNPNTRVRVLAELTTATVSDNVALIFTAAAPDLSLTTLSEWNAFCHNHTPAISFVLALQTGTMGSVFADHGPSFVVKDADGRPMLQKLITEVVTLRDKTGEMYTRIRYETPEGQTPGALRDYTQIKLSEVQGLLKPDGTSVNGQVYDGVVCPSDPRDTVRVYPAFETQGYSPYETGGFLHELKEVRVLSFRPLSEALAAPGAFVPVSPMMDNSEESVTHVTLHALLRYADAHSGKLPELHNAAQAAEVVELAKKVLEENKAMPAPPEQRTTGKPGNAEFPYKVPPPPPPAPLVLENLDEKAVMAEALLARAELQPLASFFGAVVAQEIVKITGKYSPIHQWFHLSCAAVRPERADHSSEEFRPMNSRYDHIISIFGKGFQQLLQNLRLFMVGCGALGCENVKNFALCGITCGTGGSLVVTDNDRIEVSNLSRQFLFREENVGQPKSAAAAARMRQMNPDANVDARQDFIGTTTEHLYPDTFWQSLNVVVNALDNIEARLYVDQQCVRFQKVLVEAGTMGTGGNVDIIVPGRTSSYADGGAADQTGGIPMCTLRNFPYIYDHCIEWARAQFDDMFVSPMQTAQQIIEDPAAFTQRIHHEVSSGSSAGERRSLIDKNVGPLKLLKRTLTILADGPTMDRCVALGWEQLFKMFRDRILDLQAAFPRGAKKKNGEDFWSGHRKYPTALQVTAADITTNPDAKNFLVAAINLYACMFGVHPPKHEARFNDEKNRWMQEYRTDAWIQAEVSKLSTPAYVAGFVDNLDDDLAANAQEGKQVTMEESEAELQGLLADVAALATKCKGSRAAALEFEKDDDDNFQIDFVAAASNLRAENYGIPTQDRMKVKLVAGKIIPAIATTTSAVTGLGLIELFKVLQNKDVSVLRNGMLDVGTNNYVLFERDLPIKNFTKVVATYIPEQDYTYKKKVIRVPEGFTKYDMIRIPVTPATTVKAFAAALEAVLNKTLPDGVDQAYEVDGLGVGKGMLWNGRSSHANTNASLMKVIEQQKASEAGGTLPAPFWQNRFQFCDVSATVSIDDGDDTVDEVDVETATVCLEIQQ
Nature of the test: Leishmania donovani Ubiquitin Activating Enzyme (LdE1). The following applies: 30 µM. The test is classed as functional.

The target of test [3] is AMP-activated protein kinase, AMPK (Homo sapiens) (UniProt P54646+O43741+P54619+Q9UGJ0+Q9Y478+Q13131+Q9UGI9). Nature of the test: AMP-dependent Kinase enzyme assay. An in vitro enzyme assay that detects ADP turnover that is directly proportional to AMPK activity. This uses naive AMPK that is activated during the assay with MK-8722. Format: functional. The following applies: 30 µM.

The target in test [4] is Sialic acid-binding Ig-like lectin 9 (Homo sapiens) (UniProt Q9Y336). Briefly: Hs-Siglec9 ALPHAscreen SOP 20170721. The following applies: 10 µM. For orientation: Bead proximity is the source of the signal in Alpha formats.
Sialic acid-binding Ig-like lectin 9 (Homo sapiens), sequence (Q9Y336 whole entry): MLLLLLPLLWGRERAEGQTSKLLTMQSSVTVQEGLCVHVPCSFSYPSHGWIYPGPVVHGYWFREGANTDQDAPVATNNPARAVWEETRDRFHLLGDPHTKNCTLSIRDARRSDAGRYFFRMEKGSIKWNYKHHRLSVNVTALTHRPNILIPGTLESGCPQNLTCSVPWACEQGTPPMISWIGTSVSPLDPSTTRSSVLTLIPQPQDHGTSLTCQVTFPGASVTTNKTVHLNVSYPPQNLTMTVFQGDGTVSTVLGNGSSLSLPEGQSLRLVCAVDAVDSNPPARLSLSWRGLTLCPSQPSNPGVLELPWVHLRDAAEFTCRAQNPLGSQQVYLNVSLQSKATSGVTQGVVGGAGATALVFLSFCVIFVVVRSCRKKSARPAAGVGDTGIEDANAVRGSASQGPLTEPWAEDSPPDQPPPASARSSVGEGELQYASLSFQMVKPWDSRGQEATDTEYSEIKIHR
Another test deals with Trypanosoma cruzi. Nature of the test: Trypanosoma cruzi phosphomannomutase and mannose-1-phosphate guanylyltransferase assay. The test is classed as functional. The following applies: 10 µM.
Test [5] has as its target T2, Arginase-2, mitochondrial (Homo sapiens) (UniProt P78540).
T2 sequence (whole entry): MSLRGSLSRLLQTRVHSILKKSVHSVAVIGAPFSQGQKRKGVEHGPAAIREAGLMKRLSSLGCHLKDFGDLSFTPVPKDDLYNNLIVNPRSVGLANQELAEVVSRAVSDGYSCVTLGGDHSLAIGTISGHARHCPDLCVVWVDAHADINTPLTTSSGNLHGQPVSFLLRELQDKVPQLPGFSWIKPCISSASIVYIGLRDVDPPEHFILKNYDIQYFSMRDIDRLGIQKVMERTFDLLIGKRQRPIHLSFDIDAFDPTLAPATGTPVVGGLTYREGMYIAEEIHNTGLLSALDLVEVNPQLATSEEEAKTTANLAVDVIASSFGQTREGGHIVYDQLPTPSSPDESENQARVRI
Nature of the test: in vitro enzyme assay to detect the production of urea directly proportional to the activity of Arginase II. Further: in the data most compounds retested in dose-response had high values. Format: functional. The following applies: 33.3 µM.

The target in test [6] is T3, Proteasome subunit beta (Trypanosoma cruzi) (UniProt O96673).
T3 sequence (whole entry): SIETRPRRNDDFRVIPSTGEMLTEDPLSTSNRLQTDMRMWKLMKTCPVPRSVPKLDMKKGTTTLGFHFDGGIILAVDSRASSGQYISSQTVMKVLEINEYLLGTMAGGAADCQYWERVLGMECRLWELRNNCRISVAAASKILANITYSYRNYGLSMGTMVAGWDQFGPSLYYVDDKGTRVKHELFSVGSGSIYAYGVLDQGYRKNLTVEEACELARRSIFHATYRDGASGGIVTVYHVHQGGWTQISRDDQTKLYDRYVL
Nature of the test: Trypanosoma cruzi proteasome chymotrypsin-like activity (TcProtChymo) assay. Further: in the data most compounds retested in dose-response had high values. Format: functional. The following applies: 9.37 µM.

The species entered for another test is Homo sapiens. Nature of the test: To identify inhibition of the IFN signalling (Jak-Stat) pathway via expression of an eGFP reporter gene under the control of an IFN-stimulated response element (ISRE) containing MxA promoter. Format: functional. The following applies: 30 µM.
For test [7], the target named is T4, Tyrosyl-tRNA synthetase, putative (Trypanosoma cruzi (strain CL Brener)) (UniProt Q4DSP6).
T4 sequence (whole entry): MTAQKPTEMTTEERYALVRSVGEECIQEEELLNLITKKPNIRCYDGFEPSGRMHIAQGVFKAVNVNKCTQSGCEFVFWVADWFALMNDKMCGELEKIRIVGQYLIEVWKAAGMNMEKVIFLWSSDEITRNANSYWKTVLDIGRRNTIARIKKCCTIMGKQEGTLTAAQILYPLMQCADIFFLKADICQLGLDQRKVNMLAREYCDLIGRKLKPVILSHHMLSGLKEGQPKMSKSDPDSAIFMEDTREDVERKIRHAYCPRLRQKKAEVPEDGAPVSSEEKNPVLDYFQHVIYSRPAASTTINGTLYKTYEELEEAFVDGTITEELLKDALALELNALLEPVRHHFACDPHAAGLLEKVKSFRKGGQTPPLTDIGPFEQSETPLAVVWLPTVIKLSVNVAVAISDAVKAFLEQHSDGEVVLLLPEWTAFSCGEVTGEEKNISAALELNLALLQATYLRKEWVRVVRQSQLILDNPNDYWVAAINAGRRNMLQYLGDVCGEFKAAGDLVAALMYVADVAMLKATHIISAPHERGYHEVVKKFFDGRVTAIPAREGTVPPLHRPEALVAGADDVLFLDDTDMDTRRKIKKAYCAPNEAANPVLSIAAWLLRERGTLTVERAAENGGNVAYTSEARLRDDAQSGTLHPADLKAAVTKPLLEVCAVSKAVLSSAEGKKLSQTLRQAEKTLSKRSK
Nature of the test: Trypanosoma cruzi tyrosyl tRNA synthetase (TcYRS) _High Tyrosine SOP. Further: in the data most compounds retested in dose-response had high values. The test is classed as functional. The following applies: 30 µM.

The target of test [8] is T4, Tyrosyl-tRNA synthetase, putative (Trypanosoma cruzi (strain CL Brener)). Nature of the test: Trypanosoma cruzi tyrosyl tRNA synthetase (TcYRS) SOP. The test is classed as functional. The following applies: 30 µM.
Test [9] deals with Chromo domain-containing protein 1 (Saccharomyces cerevisiae (strain ATCC 204508 / S288c) (Baker's yeast)) (UniProt P32657). Nature of the test: ScCHD-1 Enzyme Inhibition Assay. Further: in the data most compounds retested in dose-response had high values. The test is classed as functional. The following applies: 30 µM.
Chromo domain-containing protein 1 (Saccharomyces cerevisiae (strain ATCC 204508 / S288c) (Baker's yeast)), sequence (P32657 whole entry, the tested form may be a part): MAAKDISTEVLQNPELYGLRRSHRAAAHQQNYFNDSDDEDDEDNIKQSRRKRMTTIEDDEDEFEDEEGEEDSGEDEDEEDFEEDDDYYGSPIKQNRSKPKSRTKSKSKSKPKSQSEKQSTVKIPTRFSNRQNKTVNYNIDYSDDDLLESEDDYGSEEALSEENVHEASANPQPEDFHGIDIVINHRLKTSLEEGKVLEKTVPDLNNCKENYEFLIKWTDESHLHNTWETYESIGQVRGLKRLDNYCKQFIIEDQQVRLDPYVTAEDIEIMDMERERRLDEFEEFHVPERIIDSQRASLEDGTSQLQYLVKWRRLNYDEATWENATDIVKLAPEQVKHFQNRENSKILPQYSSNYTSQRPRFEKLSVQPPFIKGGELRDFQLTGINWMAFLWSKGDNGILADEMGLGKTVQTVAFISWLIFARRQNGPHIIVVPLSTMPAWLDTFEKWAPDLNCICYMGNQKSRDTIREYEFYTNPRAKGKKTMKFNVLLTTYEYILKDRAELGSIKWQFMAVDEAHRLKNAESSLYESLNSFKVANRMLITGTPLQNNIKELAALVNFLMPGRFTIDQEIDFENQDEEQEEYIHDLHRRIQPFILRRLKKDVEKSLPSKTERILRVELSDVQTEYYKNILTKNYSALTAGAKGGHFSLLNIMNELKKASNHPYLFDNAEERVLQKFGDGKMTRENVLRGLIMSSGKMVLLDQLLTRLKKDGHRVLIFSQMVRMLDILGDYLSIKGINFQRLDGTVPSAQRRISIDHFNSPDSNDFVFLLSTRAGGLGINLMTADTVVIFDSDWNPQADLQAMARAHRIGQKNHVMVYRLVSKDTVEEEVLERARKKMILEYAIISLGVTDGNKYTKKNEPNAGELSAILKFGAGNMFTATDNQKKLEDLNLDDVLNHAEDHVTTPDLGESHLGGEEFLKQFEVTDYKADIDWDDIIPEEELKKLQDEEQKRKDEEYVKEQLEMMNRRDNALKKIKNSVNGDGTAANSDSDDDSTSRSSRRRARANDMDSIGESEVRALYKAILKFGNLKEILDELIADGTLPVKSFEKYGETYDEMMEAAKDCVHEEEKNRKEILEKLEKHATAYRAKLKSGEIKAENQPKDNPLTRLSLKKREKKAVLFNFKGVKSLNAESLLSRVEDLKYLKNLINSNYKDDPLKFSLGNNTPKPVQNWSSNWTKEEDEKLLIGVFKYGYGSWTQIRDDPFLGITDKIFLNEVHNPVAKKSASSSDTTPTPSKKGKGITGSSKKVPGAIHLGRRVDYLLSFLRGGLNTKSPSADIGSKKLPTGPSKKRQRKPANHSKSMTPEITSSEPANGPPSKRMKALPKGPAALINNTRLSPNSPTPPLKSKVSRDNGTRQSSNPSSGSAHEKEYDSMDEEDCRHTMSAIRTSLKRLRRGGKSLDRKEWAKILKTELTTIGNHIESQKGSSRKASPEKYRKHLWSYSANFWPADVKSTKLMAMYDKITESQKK

Each structure is given as a SMILES string. For part of these data: Measured potencies and affinities stand elsewhere.

Protein translocase subunit SecA (Escherichia coli (strain K12)), sequence (P10408 whole entry): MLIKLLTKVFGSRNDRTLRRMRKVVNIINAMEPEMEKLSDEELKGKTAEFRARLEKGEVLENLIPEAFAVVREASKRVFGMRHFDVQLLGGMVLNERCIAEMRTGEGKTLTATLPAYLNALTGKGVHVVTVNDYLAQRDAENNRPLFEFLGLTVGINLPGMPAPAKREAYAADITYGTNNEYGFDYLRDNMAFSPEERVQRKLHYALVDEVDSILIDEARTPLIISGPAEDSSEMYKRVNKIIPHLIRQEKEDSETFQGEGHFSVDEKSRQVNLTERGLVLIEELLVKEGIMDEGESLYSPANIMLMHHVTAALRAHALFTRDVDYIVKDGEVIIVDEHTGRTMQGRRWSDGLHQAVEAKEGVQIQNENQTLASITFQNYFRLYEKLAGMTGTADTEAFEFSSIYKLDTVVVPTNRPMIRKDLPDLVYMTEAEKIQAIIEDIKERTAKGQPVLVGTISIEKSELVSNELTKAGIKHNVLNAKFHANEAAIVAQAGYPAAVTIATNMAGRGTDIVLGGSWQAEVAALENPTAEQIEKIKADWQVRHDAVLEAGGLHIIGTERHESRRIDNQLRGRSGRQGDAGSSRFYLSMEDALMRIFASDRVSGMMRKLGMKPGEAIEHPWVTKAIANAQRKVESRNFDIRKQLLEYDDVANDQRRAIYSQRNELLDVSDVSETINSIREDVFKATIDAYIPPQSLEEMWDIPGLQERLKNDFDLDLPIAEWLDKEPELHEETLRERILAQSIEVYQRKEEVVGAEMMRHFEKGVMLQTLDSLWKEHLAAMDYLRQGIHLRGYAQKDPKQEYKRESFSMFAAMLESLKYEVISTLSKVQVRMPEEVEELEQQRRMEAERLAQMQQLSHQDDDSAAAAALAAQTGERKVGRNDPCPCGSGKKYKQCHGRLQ

Regarding `O=C(c1ccsc1)N1C[C@@H]2C[C@@H](c3nnc(C4CC4)o3)O[C@@H]2C1`, the Percent Effect in [1] is -1.51%; in test [2] it was 7.79%; in test [3] it was 6.12%; in test [4], 6.45%; in the test with Trypanosoma cruzi, -4.63%; in test [5], 5.81%. For the same compound, the Percent Effect is 3.31% in test [6]; 15% in the test listed under Homo sapiens; 1.06% in [7]; 3.85% in test [8]; -4.38% in test [9].

Regarding `Cn1cccc1C(=O)N1CCN(Cc2ccncc2)c2ncccc2C1`, the Percent Effect was 1.82% in test [1]; 13.3% in [2]; 9.01% in test [3]; 8.59% in test [4]; -4.83% in the test with Trypanosoma cruzi; -57.2% in [5]. Moreover, the Percent Effect in [6] was 12.1%; in the test listed under Homo sapiens, 13.8%; in [7], 8.33%; in test [8], 10%; in test [9], -5.07%.

Regarding `Cc1nnc(C(C)N2CCN(Cc3ccc4c(c3)OCO4)CC2)o1` (centres undefined), the Percent Effect in [1] is -8%; in test [2] it was 8.11%; in [3], -13.4%; in test [4], 7.45%; with Trypanosoma cruzi, -4.62%; in test [5], -4.01%. Further, the Percent Effect in [6] was -0.36%; in the test listed under Homo sapiens, 13.3%; in test [7], -0.493%; in test [8], -8.64%; in [9], 2.83%.

On to `O=C(CCc1ccccn1)N1CCc2cc(Cl)cc(Cl)c2C1`, for which the Percent Effect in [1] was -0.0645%; in test [2], 7.79%; in test [3] it was 5.1%; in test [4], 1.57%; in the test on Trypanosoma cruzi it was -9.34%; in test [5], -17.9%. Also, the Percent Effect was 15% in test [6]; 47.7% in the test listed under Homo sapiens; -1.07% in test [7]; -3.7% in test [8]; -2.98% in test [9].

As for `CS(=O)(=O)NCC1CCCN(Cc2ccc(F)c3cccnc23)C1` (centres undefined), the Percent Effect in [1] is -1.47%; in test [2], 2.6%; in test [3], -1.1%; in test [4], 10.8%; in the test on Trypanosoma cruzi, -2.06%; in test [5], -4.14%. The Percent Effect in [6] was 18.5%; in the test listed under Homo sapiens, 16.9%; in test [7] it was 5.38%; in [8], 13.6%; in test [9] it was 3.65%.

On to `CC(NC(=O)N(C)Cc1ccsc1)c1ccc2c(c1)CCC(=O)N2` (centres undefined), for which the Percent Effect in test [1] was -0.422%; in test [2] it was 15.8%; in test [3], 5%; in [4], 7.35%; in the test on Trypanosoma cruzi, 1.13%; in test [5] it was -3.06%. In addition, the Percent Effect in [6] is 1.67%; in the test filed under Homo sapiens, 3.81%; in test [7], 1.47%; in test [8], 17.1%; in [9], -3.52%.

`CN(CCO)Cc1nnc(C2CCN(C(=O)C(C)(C)C)CC2)n1C`: the Percent Effect is -2.6% in test [1]; 5.33% in test [2]; 1.76% in test [3]; -1.99% in test [4]; -7.69% with Trypanosoma cruzi; 6.25% in [5]. For the same compound, the Percent Effect in [6] was 16.6%; in the test listed under Homo sapiens, 2.97%; in test [7] it was 0.546%; in test [8], 3.7%; in test [9], -6%.

`O=C(CCCc1cn[nH]c1)N1CCOCC(O)C1` (centres undefined): the Percent Effect was -5.63% in [1]; 0% in test [2]; -4.88% in test [3]; -7.04% in [4]; 0% in the test on Trypanosoma cruzi; -0.455% in test [5]. The Percent Effect in test [6] was 5.86%; in the test filed under Homo sapiens it was -11.9%; in test [7] it was 5.38%; in [8], 10%; in test [9], -3.63%.

Regarding `Cc1oncc1C(=O)N1CCC2(C1)CN(c1cccnc1)C(=O)CN2C` (centres undefined), the Percent Effect in [1] was -3.58%; in test [2], 10.7%; in test [3], -0.768%; in test [4], -0.716%; with Trypanosoma cruzi it was 4.05%; in test [5] it was -53.6%. In addition, the Percent Effect was 4.27% in test [6]; -6.85% in the test filed under Homo sapiens; 2.08% in test [7]; 5% in test [8]; -5.61% in test [9].
